Experiment [1] in a line: qHTS RealTime-Glo MT Cell Viability Assay in HepG2 cells - 40 hour (AID 1224870). Further: nearly all actives have a fitted effect of over 50% in size. In outline:
(§1)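 HepG2 cells mixed with RealTime-Glo MT reagents (NanoLuc plus cell-permeant prosubstrate) were seeded at 600 cells/well, incubated 5 h at 37 C/5% CO2, then pinned with compounds in DMSO; nonlytic luminescence tracked viability during 40 h treatment.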
Background: qHTS replaces the single test concentration by a dilution series.

Experiment [2] can be described thus: A CellTox Green Cytotoxicity Assay to monitor cytotoxicity in HEK293 cells - 40 hour (AID 1224871). Further: nearly all actives have a fitted effect of over 45% in size. Further: potency means the concentration at half of the fitted maximal effect. In short, it runs like this: (§2)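 Dead-cell fluorescence measured kinetically: asymmetric cyanine dye, HEK293, 600 cells/well, 5 h settle, 23 nL cpd/DMSO, 37 C, reads 0–40 h every 8 h.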
Experiment [3] in a line: qHTS RealTime-Glo MT Cell Viability Assay in HEK293 cells - 16 hour (AID 1224872). Further: nearly all actives have a fitted effect of over 50% in size. Further: potency means the concentration at half of the fitted maximal effect. On activity change, negative = cytotoxicity: top concentration of the series differs between compounds. In outline: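 Homogeneous bioluminescent viability format in HEK293 cells (600 cells/well). Following 5 h at 37 C/5% CO2, 23 nL compound was pintooled; the signal was measured repeatedly during 40 h incubation.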
Experiment [4] is described as follows: qHTS RealTime-Glo MT Cell Viability Assay in HepG2 cells - 8 hour (AID 1224873). Further: nearly all actives have a fitted effect of over 55% in size. In outline: as §1
Experiment [5] can be described thus: qHTS RealTime-Glo MT Cell Viability Assay in HEK293 cells - 40 hour (AID 1224874). Further: nearly all actives have a fitted effect of over 50% in size. Further: potency means the concentration at half of the fitted maximal effect. As to conditions: RealTime-Glo luminescence; max response: active compounds read low. In outline:
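600 HEK293 cells per well, dispensed already mixed with RealTime-Glo MT reagents. Compound dosing came 5 h later. The same wells were read for luminescence at 0, 8, 16, 24, 32 and 40 h of exposure at 37 C.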

The nature of experiment [6]: A CellTox Green Cytotoxicity Assay to monitor cytotoxicity in HEK293 cells - 24 hour (AID 1224875). Further: series mostly up to about 77 µM; nearly all actives have a fitted effect of over 45% in size. In short, it runs like this:
as §2

Experiment [7] can be described thus: A CellTox Green Cytotoxicity Assay to monitor cytotoxicity in HepG2 cells - 16 hour (AID 1224876). Further: nearly all actives have a fitted effect of over 45% in size. In outline: (§3)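 First, HepG2 cells (600/well) mixed with reagent were plated; second, after 5 h at 37 C they received compounds via pintool; third, fluorescence was measured at 0 h through 40 h at 8 h intervals.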
The nature of experiment [8]: qHTS RealTime-Glo MT Cell Viability Assay in HepG2 cells - 32 hour (AID 1224877). Further: nearly all actives have a fitted effect of over 55% in size. In outline:
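Cell number in HepG2 cultures estimated from NanoLuc luminescence generated by metabolic reduction of a prosubstrate by living cells. The homogeneous, nonlytic format allowed repeated reads at 0, 8, 16, 24, 32 and 40 h of compound exposure.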

Experiment [9] can be described thus: A CellTox Green Cytotoxicity Assay to monitor cytotoxicity in HepG2 cells - 40 hour (AID 1224879). Further: nearly all actives have a fitted effect of over 40% in size. Further: potency means the concentration at half of the fitted maximal effect. In outline: as §3
Experiment [10] is described as follows: A CellTox Green Cytotoxicity Assay to monitor cytotoxicity in HepG2 cells - 24 hour (AID 1224878). Further: nearly all actives have a fitted effect of over 45% in size. In outline:
as §3

Results on 23 compounds are retold here after PubChem BioAssay (Tox21).

Inconclusive results are not listed. A number with no mark means an inactive call. Activity calls are given as the source filed them. The call rests on the fitted dose curve; in most records, active means well fitted curve in the direction sought with a large enough effect in the repeat runs; inconclusive means weak or mixed curves; inactive means no such curve, though single readings can be large; an effect the other way counts as inactive or inconclusive.
On the % scale 0 is the no-effect control and ±100 the full control effect.

As for `CCOC(=O)c1ccccc1OC`, the Potency entry in experiment [1], in [2], in [3], in experiment [4], in experiment [6] and in experiment [7] was “inactive” throughout. For the same compound, the Potency result in experiment [8] and in experiment [9] was “inactive” throughout. Moreover, the max response in experiment [5] was -4.86%.

As to `c1ccc(COCc2ccccc2)cc1`, the Potency entry in experiment [1], in experiment [2], in experiment [3], in experiment [4], in experiment [6] and in experiment [7] was “inactive” in each case. Further, the Potency result in experiment [8] and in experiment [9] was “inactive” in each case. In addition, the max response in experiment [5] was 16.4%.

Consider `CC#N`, for which the Potency result in experiment [1], in [2], in experiment [3], in experiment [4], in experiment [6] and in experiment [7] was “inactive” each time. Also, the Potency result in [8] and in experiment [9] was “inactive” throughout. For the same compound, the max response in [5] was 1.57%.

Regarding `CCN(Cc1cccc(S(=O)(=O)O)c1)c1ccc(C(=C2C=CC(=[N+](CC)Cc3cccc(S(=O)(=O)[O-])c3)C=C2)c2ccccc2)cc1`, the Potency entry in [1], in experiment [2], in experiment [3], in experiment [4], in [6] and in experiment [10] was “inactive” in each case. Besides, in experiment [9], the Potency entry was “inactive”. In [5], the max response was 3.22%.

In the case of `O=C(O)c1cccnc1C(=O)O`, the Potency result in [1], in experiment [2], in [3], in experiment [4], in [6] and in experiment [7] was “inactive” each time. In addition, the Potency entry in [9] was “inactive”. Also, in experiment [5], the max response is -1.78%.

`ON(Cc1ccccc1)Cc1ccccc1`: the Potency result in experiment [1], in experiment [2], in [3], in [4], in experiment [6] and in experiment [7] was “inactive” throughout. The Potency entry in [8], in [10] and in experiment [9] was “inactive” each time. Moreover, the max response in experiment [5] was 4.01%.

Regarding `CC(C)C(=O)O`, the Potency result in experiment [1], in experiment [2], in [3], in experiment [4], in experiment [6] and in experiment [10] was “inactive” each time. Also, the Potency entry in [9] is “inactive”. Also, in [5], the max response was 9.49%.

On to `CCNC(=O)N1CCN(CCCC(c2ccc(F)cc2)c2ccc(F)cc2)CC1`, for which the Potency entry in experiment [1], in experiment [2], in experiment [4], in [6], in experiment [7] and in [8] was “inactive” in each case. Besides, the Potency was 16.9 µM (active) in experiment [3], 16.9 µM (active) in [5] and 21.3 µM (active) in experiment [9].

With `CC(C)CCCCCCOC(=O)CCCCC(=O)OCCCCCCC(C)C`, the Potency entry in [1], in experiment [2], in experiment [3], in experiment [4], in experiment [7] and in experiment [8] was “inactive” throughout. Besides, the Potency result in experiment [10] and in [9] was “inactive” in each case. The max response in [5] was 0.314%.

For `C=CC(C)=CCC=C(C)C`, the Potency entry in experiment [1], in experiment [2], in [3], in experiment [4], in experiment [6] and in [7] was “inactive” each time. In addition, the Potency entry in experiment [10] and in [9] was “inactive” in each case. Moreover, in [5], the max response was 4.34%.

On to `CCCC(=O)O[C@]1(C(=O)COC(=O)CC)CC[C@H]2[C@@H]3CCC4=CC(=O)CC[C@]4(C)[C@H]3[C@@H](O)C[C@@]21C`, for which the activity change, negative = cytotoxic was -0.605% [at 15.8 µM] in experiment [1] and 2.32% [at 15.8 µM] in experiment [8]. Besides, the cytotoxicity increase in experiment [2] was -16.6% [at 15.8 µM]; in [9], -7.71% [at 15.8 µM]. The activity change, negative = cytotoxicity in [3] was 5.42% [at 15.8 µM]. For the same compound, the viability change, negative = cytotoxic in experiment [4] was 4.81% [at 15.8 µM]. Also, the max response in experiment [5] was 4.99%. Also, the activity change in experiment [6] is -15.7% [at 15.8 µM, active compounds read high]. In addition, the cytotoxicity in experiment [10] is -8.51% [at 15.8 µM].

As to `CN1CCCN=C1/C=C/c1cccs1`, the Potency result in [1], in [2], in experiment [3], in experiment [4], in experiment [6] and in [7] was “inactive” throughout. Also, the Potency entry in [8], in experiment [10] and in experiment [9] was “inactive” throughout. Moreover, the max response in experiment [5] is 5.88%.

For the compound `Cc1cc(O)c2c(O)c3c(O)cccc3cc2c1`, the Potency result in experiment [1], in experiment [2], in experiment [3], in experiment [4], in [6] and in experiment [10] was “inactive” in each case. For the same compound, the Potency entry in [9] is “inactive”. Also, the max response in [5] is -16.2%.

With `CC(N)CN` (stereo unspecified), the Potency result in experiment [1], in experiment [2], in experiment [3], in experiment [4], in experiment [6] and in experiment [8] was “inactive” in each case. The Potency entry in experiment [10] and in experiment [9] was “inactive” in each case. Moreover, the max response in experiment [5] is 2.08%.

As for `CC(C)OCC1CO1` (stereo unspecified), the Potency entry in [1], in experiment [2], in experiment [3], in experiment [4], in experiment [6] and in experiment [7] was “inactive” each time. Further, the Potency entry in experiment [8] and in [9] was “inactive” throughout. Moreover, the max response in [5] was 11.5%.

In the case of `C/C=C(\C)C(=O)OCCC(C)CCC=C(C)C` (stereo unspecified), the Potency result in experiment [1], in experiment [2], in experiment [3], in experiment [4], in [6] and in experiment [7] was “inactive” in each case. Besides, the Potency entry in experiment [8] and in experiment [9] was “inactive” in each case. Further, the max response in experiment [5] was 5.27%.

With `O=C(O)c1snc(Cl)c1Cl`, the Potency result in [1], in [2], in experiment [3], in experiment [4], in experiment [8] and in experiment [10] was “inactive” each time. In experiment [9], the Potency result was “inactive”. In addition, the max response in [5] is 13.2%.

On to `Cc1cnc(C)c(C)n1`, for which the Potency result in experiment [1], in experiment [2], in experiment [3], in experiment [4], in [7] and in experiment [10] was “inactive” each time. In addition, the Potency entry in [9] is “inactive”. For the same compound, the max response in [5] was -11.2%.

With `Nc1ccc(S(=O)(=O)O)c(N)c1`, the Potency result in experiment [1], in experiment [2], in [3], in [4], in experiment [7] and in experiment [8] was “inactive” in each case. The Potency result in [10] and in [9] was “inactive” in each case. Besides, in [5], the max response was -8.29%.

Take `Nc1nc(Cl)nc2c1ncn2[C@@H]1O[C@H](CO)[C@@H](O)[C@@H]1F`: the Potency result in experiment [1], in experiment [2], in experiment [4], in [6], in experiment [7] and in experiment [8] was “inactive” throughout. Besides, the Potency entry in experiment [10] is “inactive”. In addition, the Potency in [5] is 4.25 µM (active).

As for `Cc1ccc(S(=O)(=O)NC2CCCCC2)cc1`, the Potency result in [1], in experiment [2], in experiment [3], in experiment [4], in experiment [6] and in experiment [8] was “inactive” in each case. Also, the Potency result in experiment [10] and in experiment [9] was “inactive” throughout.

In the case of `Cc1ccccc1N1C(=O)c2cc(S(N)(=O)=O)c(Cl)cc2NC1C` (stereo unspecified), the Potency entry in experiment [1], in [2], in experiment [3], in [4] and in experiment [9] was “inactive” in each case. For the same compound, the max response in [5] was -9.78%.

On to `CC(C)(C)CC(C)(C)c1ccc(OCCO)cc1`, for which the Potency entry in experiment [1], in experiment [4], in experiment [8] and in experiment [9] was “inactive” in each case. For the same compound, the Potency in [2] is 48.7 µM (active); in experiment [3] it was 6.88 µM (active); in experiment [5], 4.87 µM (active).
